{"source": "paper PMC4336329", "about": "(PLoS ONE, 2015)", "note": "Screen size: about 310,000 compounds; about 14,000 (4.5%) showed an effect of 50% or more. The effect is printed as a negative number. The entries come from a sample that favours strong results as a whole.", "data": [{"biological_target": "human ether-à-go-go-related gene (hERG) potassium channel (human, UniProt Q12809)", "sequence (Q12809 whole entry, looked up)": "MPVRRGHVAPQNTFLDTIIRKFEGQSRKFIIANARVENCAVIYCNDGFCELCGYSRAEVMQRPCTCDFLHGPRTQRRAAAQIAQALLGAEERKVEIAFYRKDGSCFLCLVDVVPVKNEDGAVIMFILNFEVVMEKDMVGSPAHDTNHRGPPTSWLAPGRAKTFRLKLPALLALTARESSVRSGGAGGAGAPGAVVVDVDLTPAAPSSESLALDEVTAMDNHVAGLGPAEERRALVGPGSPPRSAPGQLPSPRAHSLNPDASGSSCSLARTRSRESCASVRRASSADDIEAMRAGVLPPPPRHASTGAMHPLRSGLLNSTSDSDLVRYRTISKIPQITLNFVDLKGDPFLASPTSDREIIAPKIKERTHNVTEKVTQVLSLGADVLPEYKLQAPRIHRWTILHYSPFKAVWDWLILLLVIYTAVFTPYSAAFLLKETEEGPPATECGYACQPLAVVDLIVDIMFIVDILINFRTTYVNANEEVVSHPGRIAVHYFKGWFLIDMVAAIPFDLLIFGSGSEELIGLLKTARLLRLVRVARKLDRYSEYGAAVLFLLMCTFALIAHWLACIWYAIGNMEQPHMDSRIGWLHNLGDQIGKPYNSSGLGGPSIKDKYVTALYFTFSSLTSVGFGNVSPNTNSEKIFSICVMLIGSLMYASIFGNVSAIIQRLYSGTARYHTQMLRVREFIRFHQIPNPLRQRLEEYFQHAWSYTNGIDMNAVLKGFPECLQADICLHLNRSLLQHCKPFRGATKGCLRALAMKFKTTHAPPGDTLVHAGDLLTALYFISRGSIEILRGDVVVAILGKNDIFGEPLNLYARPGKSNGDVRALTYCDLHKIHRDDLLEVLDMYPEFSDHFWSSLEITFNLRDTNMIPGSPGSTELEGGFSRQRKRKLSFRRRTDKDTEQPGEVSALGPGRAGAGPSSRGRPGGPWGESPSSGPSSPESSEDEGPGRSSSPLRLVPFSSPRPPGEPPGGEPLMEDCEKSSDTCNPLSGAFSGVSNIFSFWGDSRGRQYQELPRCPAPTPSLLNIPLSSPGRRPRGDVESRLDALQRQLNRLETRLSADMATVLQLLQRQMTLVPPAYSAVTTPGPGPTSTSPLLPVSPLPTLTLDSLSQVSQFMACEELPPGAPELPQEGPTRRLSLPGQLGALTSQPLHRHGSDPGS", "assay": "primary screen, population patch clamp on CHO cells stably expressing hERG; higher = less effect of the substance", "units": {"hERG current change (%, negative = inhibition) at 10uM": "%"}, "values": [{"molecule": "NC1=C([N+](=O)[O-])C(c2ccc3c(c2)OCO3)c2c(c3ccccc3oc2=O)O1", "note": "(stereo not shown);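 further: peak tail current of the secondary pulse compared with the same well before compound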", "hERG current change (%, negative = inhibition) at 10uM": -21.3}, {"molecule": "O=C(NC1CCCC1)c1ccccc1OCc1ccccc1", "hERG current change (%, negative = inhibition) at 10uM": -39.6}, {"molecule": "Cc1nc2sccn2c1-c1csc(NCc2ccccc2)n1", "hERG current change (%, negative = inhibition) at 10uM": 6.86}, {"molecule": "O=C(c1ccc(NC2=NC3CS(=O)(=O)CC3S2)cc1)N1CCN(c2ccc(F)cc2)CC1", "note": "(stereo not shown)", "hERG current change (%, negative = inhibition) at 10uM": 6.4}, {"molecule": "COc1ccc(C2/C(=C(/O)c3ccccc3)C(=O)C(=O)N2CCO)cc1", "note": "(stereo not shown)", "hERG current change (%, negative = inhibition) at 10uM": -21.1}, {"molecule": "COc1ccc(-c2cc(C(F)F)n3ncc(C(=O)N4CCN(C(=O)c5ccco5)CC4)c3n2)cc1", "hERG current change (%, negative = inhibition) at 10uM": -34.8}, {"molecule": "CC(CCN1C(Nc2ccccc2)=NC[C@@H]1Cc1ccccc1)c1ccccc1", "note": "(stereo partly shown)", "hERG current change (%, negative = inhibition) at 10uM": -74.8}, {"molecule": "COc1ccc(C(=O)N2CCN(C3CCCCC3)CC2)c(OC)c1", "hERG current change (%, negative = inhibition) at 10uM": -73.6}, {"molecule": "Cc1ccc(-c2nc(CS(=O)CC(=O)NCCN(CC(C)C)CC(C)C)c(C)o2)cc1", "note": "(stereo not shown)", "hERG current change (%, negative = inhibition) at 10uM": -19.4}, {"molecule": "CC(=O)N1N=C(c2ccccc2)CC1c1cn(Cc2ccccc2)c2ccccc12", "note": "(stereo not shown)", "hERG current change (%, negative = inhibition) at 10uM": -13.6}, {"molecule": "Cc1sc2nc(CN3CCOCC3)nc(Oc3ccc(NC(=O)c4ccco4)cc3)c2c1C", "hERG current change (%, negative = inhibition) at 10uM": -38.9}, {"molecule": "O=C(Nc1c(C(=O)N2CCOCC2)cnn1-c1ccccc1)c1ccc(F)cc1", "hERG current change (%, negative = inhibition) at 10uM": 13.8}, {"molecule": "CC(=O)N1c2ccc(S(=O)(=O)N3CCCC(C(=O)NCc4ccc(Cl)cc4)C3)cc2CC1C", "note": "(stereo not shown)", "hERG current change (%, negative = inhibition) at 10uM": -2.85}, {"molecule": "CCOC(=O)c1c(C)[nH]c(C)c1C(=O)COC(=O)/C=C/c1cccc(C(F)(F)F)c1", "hERG current change (%, negative = inhibition) at 10uM": 1.35}, {"molecule": "CCOC(=O)Oc1ccc2oc(=O)cc(C)c2c1", "hERG current change (%, negative = inhibition) at 10uM": 15.9}, {"molecule": "COc1ccc(C2(C(=O)Nc3ccccc3)CCOCC2)cc1", "hERG current change (%, negative = inhibition) at 10uM": -14.2}, {"molecule": "O=C(N/N=C/c1ccncc1)c1ccc(NS(=O)(=O)c2cccs2)cc1", "hERG current change (%, negative = inhibition) at 10uM": 8.88}, {"molecule": "COc1cc(C)c(Br)cc1S(=O)(=O)NCCN1CCOCC1", "hERG current change (%, negative = inhibition) at 10uM": 12.5}, {"molecule": "CCN(CC)S(=O)(=O)c1ccc2c(c1)nc(SCC(=O)NCC1CCCO1)n2CC", "note": "(stereo not shown)", "hERG current change (%, negative = inhibition) at 10uM": 3.12}, {"molecule": "CCOC(=O)CN1C(=O)/C(=C/c2c(F)cccc2Cl)Oc2ccccc21", "hERG current change (%, negative = inhibition) at 10uM": 9.08}, {"molecule": "O=C(NCCNc1ccc([N+](=O)[O-])cc1)c1ccc(Cl)cc1", "hERG current change (%, negative = inhibition) at 10uM": -52.8}, {"molecule": "CC1CCCN(C(=O)CN2CCC(c3nc4ccc(Cl)cc4[nH]3)CC2)C1", "note": "(stereo not shown)", "hERG current change (%, negative = inhibition) at 10uM": -67.8}, {"molecule": "CCOC(=O)c1c(C)[nH]c(C(=O)N2CCCC(C(=O)c3cccc(OC)c3)C2)c1C", "note": "(stereo not shown)", "hERG current change (%, negative = inhibition) at 10uM": -8.55}, {"molecule": "COc1ccc(N2CCN(Cc3cc4c(cc3O)CCC4)CC2)cc1", "hERG current change (%, negative = inhibition) at 10uM": -12.4}, {"molecule": "CCOC(=O)C1CCN(CC(=O)Nc2c(C(=O)OC)[nH]c3ccc(Cl)cc23)CC1", "hERG current change (%, negative = inhibition) at 10uM": -15}, {"molecule": "Cc1c(CCO)c(=O)n(-c2ccccc2)n1S(=O)(=O)c1ccc(F)cc1", "hERG current change (%, negative = inhibition) at 10uM": 1.37}, {"molecule": "CC(NC(=O)c1cc(-c2ccccc2)nc2ccccc12)C1CCCO1", "note": "(stereo not shown)", "hERG current change (%, negative = inhibition) at 10uM": -11}, {"molecule": "COc1cccc(OCCn2cccc2/C=C2/C(=N)N3OC(C)=CC3=NC2=O)c1", "hERG current change (%, negative = inhibition) at 10uM": -23.5}, {"molecule": "CCc1ccc(NC(=O)NCC2CCN(Cc3cccc(Cl)c3)CC2)cc1", "hERG current change (%, negative = inhibition) at 10uM": -82.9}, {"molecule": "O=C1NC(=O)N(c2ccc(Cl)cc2)C(=O)/C1=C\\c1ccc(Sc2nc3ccccc3[nH]2)o1", "hERG current change (%, negative = inhibition) at 10uM": -65.6}, {"molecule": "COC(=O)Cn1cc(C(=O)c2ccccc2F)c2ccccc21", "hERG current change (%, negative = inhibition) at 10uM": -1.29}, {"molecule": "COc1ccc(-c2noc(C3CCCN(C(=O)c4ccc(F)cc4)C3)n2)cc1", "note": "(stereo not shown)", "hERG current change (%, negative = inhibition) at 10uM": -35.3}, {"molecule": "Cc1ccc(-c2cnc(NCc3cc4c(cc3[N+](=O)[O-])OCO4)n2C)cc1C", "hERG current change (%, negative = inhibition) at 10uM": -48.6}, {"molecule": "O=[N+]([O-])c1ccc(Sc2ccc(F)cc2)nc1", "hERG current change (%, negative = inhibition) at 10uM": 11.2}, {"molecule": "C(=C\\c1ccccc1)/CN1CCN(Cc2nc(Cc3ccccc3)no2)CC1", "hERG current change (%, negative = inhibition) at 10uM": -65.1}, {"molecule": "COCCn1c(SCC(=O)N2CCCCC2)nc2c(c1=O)SC(C)C2", "note": "(stereo not shown)", "hERG current change (%, negative = inhibition) at 10uM": 9.29}, {"molecule": "COc1cccc(NC(=O)C(Cc2ccccc2)n2cccc2)c1", "note": "(stereo not shown)", "hERG current change (%, negative = inhibition) at 10uM": -17}, {"molecule": "Cc1ccc(NC(=S)N2CCN(Cc3ccc4c(c3)OCO4)CC2)c(C)c1", "hERG current change (%, negative = inhibition) at 10uM": -1.01}, {"molecule": "CC(C)CCNC(=O)C1CCCN(S(=O)(=O)c2ccc(-n3cnnn3)cc2)C1", "note": "(stereo not shown)", "hERG current change (%, negative = inhibition) at 10uM": 22.5}, {"molecule": "CCc1ccccc1N(CC(=O)N1CCN(c2ccccc2F)CC1)S(C)(=O)=O", "hERG current change (%, negative = inhibition) at 10uM": 0.701}, {"molecule": "Cc1ccc(S(=O)(=O)N2CCN(Cc3nc4sc(C)c(C)c4c(=O)[nH]3)CC2)cc1", "hERG current change (%, negative = inhibition) at 10uM": 18.2}, {"molecule": "COc1cc(C(c2nnnn2C(C)(C)C)N2CCN(c3nc4ccccc4s3)CC2)ccc1O", "note": "(stereo not shown)", "hERG current change (%, negative = inhibition) at 10uM": -28.1}, {"molecule": "COc1ccc2nc(Nc3nc(CSc4nnnn4-c4ccccc4)cc(=O)[nH]3)nc(C)c2c1", "hERG current change (%, negative = inhibition) at 10uM": -42.1}]}]}
